Screening data (PubChem)
sPLA2-III inh: Blocks human group III sPLA2 activity. Q9NZ20. QFRET BODIPY PC-A2 liposome hydrolysis, fluorescence. inhibition, % at 12.2 µM. actives 0.56% (n = 370,000);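 active = inhibition above mean plus 3 SD of compounds lying within the high and low control bounds, cut at about 19% in these data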;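 also: 0% = median of test compound wells and 100% = no enzyme DMSO wells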
NRP1-CendR mod: alters CendR peptide binding to human NRP-1; O14786; FAM-RPARPAR peptide binding to NRP-1, fluorescence polarization; inhibition, % at 25 µM; actives 0.85% (n = 360,000); AID 602438;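 active = inhibition or corrected inhibition above about 18%, plus a signal ratio from 0.5 to 1.5, limit read from the data, passing the limit was not always enough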
ADAM17 inh: inhibits human ADAM17. P78536. recombinant ADAM17, EDANS/DABCYL FRET peptide cleavage. inhibition, % at 6.95 µM. actives 0.83% (n = 370,000). AID 720648;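 active = inhibition above the mean of compounds lying between control limits plus 3 SD, set per campaign, cut at about 8.5% in these data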;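 also: 0% = DMSO-only wells as the low control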
proKLK7 act: proKLK7 (human) activation, primary screen. P49862. purified proKLK7, EDANS-DABCYL substrate fluorescence; 100% is mature enzyme control, 0% vehicle. activation, % at 7 µM. actives 0.9% (n = 370,000). AID 652039;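 active = activation above the mean of all tested compounds plus 3 SD, computed per campaign excluding outliers beyond control limits, cut at about 13% in these data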
Target sequence (P49862 whole entry, looked up): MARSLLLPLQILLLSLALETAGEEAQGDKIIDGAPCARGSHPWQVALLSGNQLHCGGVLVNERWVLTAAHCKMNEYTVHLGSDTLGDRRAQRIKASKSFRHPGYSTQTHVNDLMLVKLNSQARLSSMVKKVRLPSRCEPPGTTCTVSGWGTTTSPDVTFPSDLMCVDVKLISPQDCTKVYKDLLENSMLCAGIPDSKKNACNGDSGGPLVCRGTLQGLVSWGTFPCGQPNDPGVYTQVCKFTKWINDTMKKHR
ADAM10 inh: ADAM10 inhibition, QFRET primary screen; inhibition, % at 7 µM; recombinant ADAM10, EDANS/DABCYL FRET peptide cleavage, 3 h; actives 0.62% (n = 370,000); AID 720582;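 active = inhibition above a per-campaign cutoff equal to the mean of compounds falling between control-based bounds plus 3 SD, cut at about 20% in these data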;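 also: 0% = DMSO wells while the 100% control is not disclosed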
Starred values were filed as active, the others as inactive; i = inactive; . = no result given. The list is not random: actives were taken first. Their share in the collection is about 3.4%.

SMILES | sPLA2-III inh | NRP1-CendR mod | ADAM17 inh | proKLK7 act | ADAM10 inh
Cc1cc2c(cc1S(=O)(=O)NC1CCCCC1C)OCC(=O)N2 (stereo unspecified) | -10 | 40* | -2 | 0 | -5
C/C(=N\NC(=S)NC(C)C)c1ccccc1 | 11 | 2 | -2 | 0 | -3
Cc1ccc(Cn2c(=O)n(CCC(=O)NCc3ccc4c(c3)OCO4)c(=O)c3ccccc32)cc1 | -2 | 18 | 0 | 0 | 2
Cc1ccc2c(c1)C1CS(=O)(=O)N(Cc3ccccc3)CN1C2 (stereo unspecified) | 0 | . | -3 | 0 | -6
CCOC(=O)[C@H]1[C@H]2COc3ccc(OC)cc3[C@@H]2N2C(=O)c3ccc(C)cc3NC(=O)[C@@]12C | -3 | 24* | -1 | 1 | 6
CC(=O)Oc1cc2c(c3ccccc13)CCC2=O | -9 | 31* | -35 | 0 | -116
Brc1cccc(CN2CCN(c3ncc(Cc4ccccc4)cn3)CC2)n1 | -1 | . | 3 | 0 | -3
COc1ccc(C(=O)N2c3ccccc3C(=O)OC2c2ccc3c(c2)OCO3)cc1 (stereo unspecified) | -1 | 21* | -2 | 1 | -4
CN1CCN(CC(=O)c2ccccc2F)CC1 | -2 | 17* | -3 | 0 | -1
CC(C)c1ccc(NC(=O)O[C@@H]2CC[C@@]34CCCN3C(=O)CCC[C@H]4C2)cc1 | -6 | . | -5 | . | -4
CC(=N)c1c(O)cc(C)oc1=O | 0 | 19* | 0 | -1 | 4
Cc1ccc(NC(=O)C(C)N2C(=O)C3CC=C(Cl)CC3C2=O)cc1 (stereo unspecified) | 5 | 13 | -2 | 0 | -5
COC(C[C@@H](O)C[C@H](O)[C@@H](C)OCc1ccccc1)OC | 5 | 21* | -1 | 0 | -8
CC(CCc1ccccc1)NC(=O)COC(=O)C1CCC(C(C)(C)C)CC1 (stereo unspecified) | 6 | 32* | 0 | 0 | 0
CSc1cnc2c(=O)[nH]c(=O)n(C)c2n1 | -1 | 27* | 0 | 0 | -4
Nc1nc(N)c2cc(Sc3ccc(Cl)cc3)ccc2n1 | -4 | -5 | -98 | -7 | -438
CN(CCOc1ccc(Cl)cc1)c1ccc(S(=O)(=O)N2CCCCC2)cn1 | 0 | 19* | 1 | 1 | 8
O=C(NCc1ccccc1)[C@H]1CCCN1C(=O)[C@H]1CCCN1C(=O)c1cccc(F)c1 | 0 | . | -2 | 0 | 4
N#Cc1cnn2c(-c3cccc(C(F)(F)F)c3)ccnc12 | -4 | -17 | -106 | 9 | -381
O=C(C(=O)N1CCN(c2cccc(Cl)c2)CC1)c1cn(CC(=O)N2CCOCC2)c2ccccc12 | -21 | 32* | 1 | 0 | 5
O=C(Nc1ccccc1)Nc1ccccc1 | -1 | -2 | 0 | 0 | 1
COc1cc(NCc2ccccc2)c2ncn(C(C)C)c2c1 | 8 | 5 | -3 | 1 | -1
O=C(CCc1nc2sc3c(c2c(=O)[nH]1)CCCC3)NCCOc1ccccc1 | -3 | -51 | -4 | 0 | -24
O=C(/C=C(\Nc1cccc(Cl)c1F)c1ccccc1)c1ccccc1 | 1 | . | 0 | 0 | -4
O=C(NC(=S)NC1CCCc2ccccc21)c1ccco1 (stereo unspecified) | 2 | 2 | -1 | 0 | 1
SMILES | sPLA2-III inh | NRP1-CendR mod | ADAM17 inh | proKLK7 act | ADAM10 inh
O=C(CN(c1ccc(Br)cc1)S(=O)(=O)c1ccc(Cl)c([N+](=O)[O-])c1)NCCc1ccccc1 | -7 | 0 | 1 | 0 | 1
CCOc1ccc(-n2c(SCC(=O)Nc3ccc(Oc4ccccc4)cc3)nnc2-c2ccncc2)cc1 | 3 | . | 2 | 0 | -8
CCCCCc1c(C)nc(Nc2ccccc2)[nH]c1=O | -6 | 38* | -3 | 0 | -1
CCC(C)n1c(=S)[nH]c2ccccc2c1=O (stereo unspecified) | 14 | 28* | 1 | 0 | 8
COc1ccc(CNc2nc(NCc3ccc(OC)c(OC)c3)n(C(=O)c3cccs3)n2)cc1OC | -40 | 3 | 7 | 199* | 18
CCOc1cc(C2NC(=O)NC(c3ccccc3)=C2C(C)=O)ccc1OCC(N)=O (stereo unspecified) | 2 | 47* | -1 | 0 | -6
O=C1C=C(c2ccc(F)c(Cl)c2)C[C@@H](c2ccc(F)cc2)C1 | 2 | 24* | 4 | 1 | 16
O=C1C=C(c2ccc(Oc3ccccc3)cc2)C[C@@H](c2ccc(Cl)cc2)C1 | -3 | 32* | -1 | 0 | -5
